{"source": "the supplement of paper PMC6555819"}
{"system": "PPARg:RXRa 30nM:10nM, anti-RXR (NR concentration 30 nM, RXRa partner concentration 10 nM)", "assay": "PBM binding z-score (relative to random genomic background probes); higher = stronger binding; sequences stand for … in GC…GCGATTGACAGCGTAGAATGAAGG", "method_in_brief": "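Custom Agilent 4×180K protein-binding microarrays carried double-stranded probes, each with a 34-nt variable region. These regions held direct-repeat seeds, single-nucleotide variants, half-site ablations and random human genomic background sequences. Ligand-free nuclear receptor dimers were incubated on the arrays for 1 h, antibodies against each partner (one per run) detected binding, and scanned fluorescence was regression-normalized. Binding z-scores take the random background probes as reference.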"}
{"sequence": "ATCTCTAGGTAAATGTTCAGTGAATCCCGAGGAT", "PBM binding z-score": 0.602}
{"sequence": "AGTCAAAGTTCAGGACGAGGTAAAGTAAAGCACG", "PBM binding z-score": 1.9}
{"sequence": "CCTACTGGGCCAAAGGTCATAGATTCCAATGCTC", "PBM binding z-score": 11}
{"sequence": "AGTAAAAGTTCACTAGGTAACGTAAGATTCAGCT", "PBM binding z-score": 2.09}
{"sequence": "GCTTCCGGGTCAAAGGTTATAGCATGAATAGAAT", "PBM binding z-score": 10.7}
{"sequence": "CAAACTAGGTCACGAAAGGTCAAAATCGAATGAC", "PBM binding z-score": 6.67}
{"sequence": "CGAACTAGGTCAAAGGACACTGAAAGGCGACGTA", "PBM binding z-score": 10.1}
{"sequence": "GGAACGGGGGCATTCGAGTTGATAGCATGGCGAT", "PBM binding z-score": 1.54}
{"sequence": "ACTAGGAGGACAAAGGTCAGAGCTACGCCAGTGA", "PBM binding z-score": 7.87}
{"sequence": "TATACTGGGTCAAAGGCCAGAGTACGAATGTCGA", "PBM binding z-score": 8.63}
{"sequence": "CAAACTAGGTCAAGGTCAAATTCGGTTTGTGCCA", "PBM binding z-score": 6.71}
{"sequence": "AGTCAAAGTTCACTAGGCAACGTAAGATTCAGCT", "PBM binding z-score": 3.31}
{"sequence": "CGTCCAAGGTCAATGTTAGGTCAGTGAAAGCATT", "PBM binding z-score": 0.937}
{"sequence": "CGTCCAAGGTCAGAGAGGTCAGTGTATGCCGAGT", "PBM binding z-score": 0.927}
{"sequence": "ACTAGCAGGCCAAAGGTCACTCAAGATTAGTCCG", "PBM binding z-score": 8.65}
{"sequence": "GATACAGGGTGAGCTAGAGGCCAGAGTATGGAAA", "PBM binding z-score": -0.29}
{"sequence": "CAAACTAGGTCAAAGGTCAACGTCGAGCCAACCA", "PBM binding z-score": 13.9}
{"sequence": "CGGACTGGGGCAAAGGTTACCATACTCAGTACGA", "PBM binding z-score": 9.67}
{"sequence": "GCATACGGGTCAAAGGTTATAGCATGAATAGAAT", "PBM binding z-score": 10.1}
{"sequence": "ACTAGCAGGTCAAGGGTCACTCAAGATTAGTCCG", "PBM binding z-score": 8.21}
{"sequence": "CAAACTAGGTCACGAGGTCAAAGTCCGCTTCCCG", "PBM binding z-score": 7.29}
{"sequence": "TCATATAGGTTAAGGTGAAAGTCGAACGATATGA", "PBM binding z-score": 4.32}
